In PubChem BioAssay (NCI):
The panel holds about 83,000 compounds, 20% with a hit somewhere; the sample as a whole holds those more often.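 Method: cells in 96-well plates; compound added at one concentration; 48 h incubation; percent growth measured; values under 10 scored active.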 Activity calls are given as the source filed them.

Assays:
Test in all cases: NCI-60 one-dose screen, 48 h (100 = growth as untreated, 0 = no growth, -100 = all killed)
Conditions in all cases: 10 µM unless noted
[1] = tested on: HCT-15 colon
[2] = tested on: HT29 colon
[3] = tested on: SNB-75 CNS
[4] = tested on: SNB-19 CNS
[5] = tested on: U251 CNS
[6] = tested on: PC-3 prostate
[7] = tested on: SK-MEL-5 melanoma
[8] = tested on: UACC-62 melanoma
[9] = tested on: LOX IMVI melanoma
[10] = tested on: SK-MEL-28 melanoma
[11] = tested on: SK-MEL-2 melanoma
[12] = tested on: EKVX NSCLC
[13] = tested on: SN12C renal
[14] = tested on: UO-31 renal
[15] = tested on: TK-10 renal
[16] = tested on: ACHN renal
[17] = tested on: CAKI-1 renal
[18] = tested on: A498 renal
[19] = tested on: CCRF-CEM leukemia
[20] = tested on: MOLT-4 leukemia

Measured: growth

Nc1c(Br)cc2c(c1Br)Cc1cc([N+](=O)[O-])ccc1-2
inactive: [1] 104% | [2] 110% | [3] 75.3% | [4] 94.5% | [5] 95.5% | [6] 87.9% | [7] 91.4% | [8] 89.1% | [9] 102% | [10] 113% | [11] 109% | [12] 55.3% | [13] 101% | [14] 79.1% | [15] 90.6% | [16] 93.2% | [17] 98% | [18] 114% | [19] 95.7%

CNC(=O)c1cc(Oc2ccc3c(c2)sc2nc(-c4cc(C(F)(F)F)cc(C(F)(F)F)c4)cn23)ccn1
inactive: [1] 70.9% | [2] 38.7% | [3] 23.3% | [4] 62.8% | [5] 38.6% | [6] 45.4% | [7] 33% | [8] 53.3% | [9] 50.1% | [10] 79.3% | [11] 56.8% | [12] 45.1% | [13] 60.2% | [14] 61.7% | [15] 36% | [16] 50.3% | [17] 51.1% | [18] 42.5% | [19] 64.1%

Cc1ccc(C2CC(c3cccc(Nc4ccncc4)c3)=Nc3c(N)nc(N)nc3N2)cc1 (stereo not drawn)
inactive: [1] 40.4% | [2] 21.7% | [3] 70% | [4] 70.5% | [5] 42.4% | [6] 43.8% | [7] 65.3% | [8] 78.4% | [9] 25.7% | [10] 93.2% | [11] 71.1% | [12] 60.2% | [13] 61.2% | [14] 75.3% | [15] 99.8% | [16] 56.1% | [17] 72.3% | [18] 86% | [19] 33.9%

N#CSc1c[nH]c2ccc(/C=C/C(=O)/C=C(O)/C=C/c3ccc4[nH]cc(SC#N)c4c3)cc12
active: [1] -31% | [2] -10.1% | [5] 7.38% | [9] -75.8% | [14] -40.1% | [15] 8.11% | [16] 0.691% | [19] 2.04%
inactive: [3] 51.9% | [4] 46.2% | [6] 12% | [7] 41.2% | [8] 26.3% | [10] 31.8% | [11] 34.2% | [12] 28.8% | [13] 18.4% | [17] 11.9% | [18] 90.5%

O=c1cc(CNc2cc(F)cc(F)c2)c2ccc(I)cc2[nH]1
active: [2] 8.99% | [3] -9.56% | [18] 3.87%
inactive: [1] 32.1% | [4] 49.8% | [5] 31.8% | [6] 26.7% | [7] 18.5% | [8] 36.7% | [9] 41% | [10] 64% | [11] 39.2% | [12] 44% | [13] 51.7% | [14] 39.7% | [15] 53.3% | [16] 36.3% | [17] 26.6% | [19] 14.8% | [20] 28.1%

Nc1nc(N)c2c(n1)NC(c1cccc(Nc3ccnc4cc(C(F)(F)F)ccc34)c1)CC(c1ccc3c(c1)OCO3)=N2 (stereo not drawn)
inactive: [1] 37.4% | [2] 23.8% | [3] 78.7% | [4] 76.5% | [5] 56.4% | [6] 48.5% | [7] 66.4% | [8] 90.6% | [9] 65.7% | [10] 96.3% | [11] 61.6% | [12] 76.7% | [13] 81.6% | [14] 69.2% | [15] 90.1% | [16] 102% | [17] 59.6% | [18] 87.9% | [19] 50.9%

Brc1ccc(Nc2nc(Nc3cnc4ccccc4c3)c3[nH]cnc3n2)cc1
inactive: [1] 83% | [2] 70.7% | [3] 77.5% | [4] 93.6% | [5] 89.4% | [6] 27.6% | [7] 72.6% | [8] 66.8% | [9] 63.7% | [10] 94.2% | [11] 78.2% | [12] 40.3% | [13] 88.3% | [14] 70.3% | [15] 113% | [16] 77.5% | [17] 82.9% | [18] 79.6% | [19] 60.6%

CN(C)c1ccc([C@@H](C(=O)Nc2cccc([N+](=O)[O-])c2)N(C(=O)c2cc3ccccc3[nH]2)c2cccc([N+](=O)[O-])c2)cc1
inactive: [1] 103% | [2] 101% | [3] 78.2% | [4] 97.8% | [5] 88.8% | [6] 82.7% | [7] 97.7% | [8] 86.7% | [9] 88% | [10] 112% | [11] 113% | [12] 90.7% | [13] 97.8% | [14] 67.6% | [15] 117% | [16] 93.3% | [17] 92.5% | [18] 70.5% | [19] 96.1%
